Source: PubChem BioAssay

Assay: yeast transport mutant growth inhibition pilot in 384-well plates, post-Golgi transport modulator project (AID 636; in the data active means inhibition above about 31%)
Conditions: absorbance 615 nm, about 18 h, active compounds read high

inhibition, inactive:
COc1cc(C2Oc3cc(C4Oc5cc(O)cc(O)c5C(=O)C4O)ccc3OC2CO)ccc1O (stereo not drawn) 1.3%
CCOc1ccccc1N1CC(O)=C(c2nc3ccccc3s2)C1=N 1.47%
CCOC(=O)N1CCC(NC(=O)Cc2ccc(-n3c(=O)[nH]c4ccccc4c3=O)cc2)CC1 -5.06%
O=C(CSc1nc(-c2ccco2)cc(C(F)(F)F)n1)N1CCCc2ccccc21 -1.05%
Cc1cccc(NC(=O)C2CCCN(C(=O)Nc3ccccc3)C2)c1C (stereo not drawn) -1.04%
COc1ccc(C(=O)CSc2nnc(-c3ccc(C)cc3)o2)cc1 4%
O=C(NCc1nc2ccccc2[nH]1)c1ccc(Cl)c(S(=O)(=O)N2CCCC2)c1 0.55%
Cc1nc2scc(-c3ccco3)c2c(=O)n1/N=C/N(C)C -4.86%

Assay: growth suppression of yeast trafficking mutant, preliminary HTS, modulators of trafficking downstream of Golgi apparatus project, 1536-format plate, OD 615 nm (AID 637)
Conditions: yeast transport mutant growth, absorbance 615 nm, 18 h; active compounds read high

inhibition, inactive:
Cc1nccn1CCCN1C(=O)OC2(CCCCC2)C1(C)O (stereo not drawn) -1.29%
CCOC(=O)/C=C1\SCC(=O)N1Cc1nnc(-c2ccccc2Br)o1 1.82%
Cc1ccc(S(=O)(=O)N2CCN(C(=O)c3cc(=O)[nH]c4ccccc34)CC2)c(C)c1 2.74%
OC(CCCN1CCC(O)(c2ccc(Cl)cc2)CC1)c1ccc(F)cc1 (stereo not drawn) 4.5%
CCCC(=O)n1nc(-c2ccc(OC)cc2)nc1N 5.74%
Cc1ccc(-c2nn(-c3ccccc3)cc2/C=C(\C#N)c2cccc(C#N)c2)o1 5.27%
Fc1cccc(NCc2cn3ccccc3n2)c1 21.4%
CCCc1nc(NCc2ccncc2)c2nnn(Cc3ccccc3F)c2n1 -3.39%
O=C1OCCC1Sc1ncnc2sccc12 (stereo not drawn) -2.18%
CCOC(=O)C1=C[C@]2(CC)CCCN3CCc4c(n1c1ccccc41)[C@@H]32 -1.67%
C=CCNC(=O)c1ccc(Cl)cc1Cl -1.48%
CCCC(=O)Nc1cc(-c2nnc(OC)c3ccccc23)ccc1N1CCOCC1 3.71%
COC(=O)C1C2C=CC3(CN(CC4CCCO4)C(=O)C13)O2 (stereo not drawn) -0.18%
Cc1cc(C(C)(C)C)cc(C)c1CC1=NCCN1 -4.5%
CCCn1c(=O)c2[nH]c(C3CCCC3)nc2n(CCC)c1=O -1%
c1ccc(OCc2nc(-c3ccccc3)no2)cc1 29.5%
C=CCn1c(SCC(=O)NCC2CCCO2)nc2scc(-c3ccco3)c2c1=O (stereo not drawn) 2.58%
COC(=O)Cc1c(C)nc2nc[nH]n2c1=O -2.91%
CCOCCCn1c(=NC(C)=O)c(C(=O)OCC)cc2c(=O)n3ccccc3nc21 2%
Cc1ccc(N2CCN(c3ccc(C)cc3)C(CC(=O)O)C2=O)cc1 (stereo not drawn) -3.23%
C[C@@H]1C[C@H]2[C@@H]3C[C@H](F)C4=CC(=O)C=C[C@]4(C)[C@@]3(F)[C@@H](O)C[C@]2(C)[C@@]1(O)C(=O)COC(=O)C(C)(C)C -11.3%
CC(C)N(C(=O)N1CCC(c2nc(-c3ccncc3)no2)CC1)C(C)C -5.64%
CCOc1cc2[nH]c(=O)n(CCCCC(=O)NCc3ccco3)c(=O)c2cc1OCC 1.97%
Cc1ccc(C2C(C(=O)c3sc(C)nc3C)=C(O)C(=O)N2CCN(C)C)o1 (stereo not drawn) 0%
COc1cc(C(=O)N2CCCC(c3nc(-c4cccs4)no3)C2)cc(OC)c1OC (stereo not drawn) 16%
CC1Oc2ccccc2N(CC(=O)NCc2cccs2)C1=O (stereo not drawn) -0.91%
Cn1c(=O)c2c(nc(CN3CCCCC3)n2CCCc2ccccc2)n(C)c1=O 6.23%
O=C(O)CC1Sc2nc3ccccc3n2C1=O (stereo not drawn) -5.27%
CCN(CC)S(=O)(=O)c1ccc(F)c(C(=O)NCCC(C)C)c1 -2.73%
CCOC(=O)n1c(=O)oc2cc(S(=O)(=O)N3CCCCC3)ccc21 -2.91%
COC(=O)CCN(C(=O)c1ccc2c(c1)OCO2)c1ccccn1 0.55%
CC(C)NC(=O)c1ccccc1NC(=O)CCS(=O)(=O)Cc1ccccc1 9.82%
COc1cc(C2Oc3cc(C4Oc5cc(O)cc(O)c5C(=O)C4O)ccc3OC2CO)ccc1O (stereo not drawn) -3.5%
CCOc1ccccc1N1CC(O)=C(c2nc3ccccc3s2)C1=N 2.36%
CCOC(=O)N1CCC(NC(=O)Cc2ccc(-n3c(=O)[nH]c4ccccc4c3=O)cc2)CC1 0%
O=C(CSc1nc(-c2ccco2)cc(C(F)(F)F)n1)N1CCCc2ccccc21 -0.16%
Cc1cccc(NC(=O)C2CCCN(C(=O)Nc3ccccc3)C2)c1C (stereo not drawn) 3.11%
COc1ccc(C(=O)CSc2nnc(-c3ccc(C)cc3)o2)cc1 5.09%
O=C(NCc1nc2ccccc2[nH]1)c1ccc(Cl)c(S(=O)(=O)N2CCCC2)c1 -4.35%
Cc1nc2scc(-c3ccco3)c2c(=O)n1/N=C/N(C)C -4.73%
